Source: PubChem BioAssay (The Scripps Research Institute Molecular Screening Center)
A selection: hits, their analogues and other compounds. The true share with any hit is near 1.2%.
S1P2 agonist = S1P2 (human) receptor agonism. O95136. AID 729. S1P2-expressing cell line, agonist reporter read-out. actives 0.46% (n = 97,000). activation, % at 4.5 µM; in the data active = activation above about 16%
Target sequence (O95136 whole entry, looked up): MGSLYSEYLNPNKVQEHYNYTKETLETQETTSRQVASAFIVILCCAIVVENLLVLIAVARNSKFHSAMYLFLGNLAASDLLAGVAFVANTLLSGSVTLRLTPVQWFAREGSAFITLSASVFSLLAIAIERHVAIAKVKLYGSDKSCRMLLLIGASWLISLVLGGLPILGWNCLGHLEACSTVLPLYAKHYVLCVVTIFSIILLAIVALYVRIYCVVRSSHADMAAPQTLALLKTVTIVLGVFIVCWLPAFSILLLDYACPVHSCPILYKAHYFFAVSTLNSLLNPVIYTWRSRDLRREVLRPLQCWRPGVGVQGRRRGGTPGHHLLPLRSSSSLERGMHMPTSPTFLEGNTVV
GALR2 antag = blocks the human galanin receptor 2; GALR2-expressing cells, antagonist mode; O43603; AID 828; actives 0.39% (n = 140,000); inhibition, % at 4 µM; in the data active = inhibition above about 27%;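 also: cells stimulated with galanin 1-16 at roughly its EC80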
S1P2 blocker = antagonists of human S1P2 receptor; cell-based S1P2 antagonist assay, inhibition at 5 uM; actives 0.21% (n = 97,000); inhibition, % at 5 µM; O95136; in the data active = inhibition above about 45%;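 also: CRE beta-lactamase reporter cells expressing human S1P2 stimulated with S1P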
GALR2 ag = activates the human galanin receptor 2; O43603; GALR2-expressing cells, agonist activation read-out; activation, % (no concentration beside the values); actives 0.48% (n = 140,000); in the data active = activation above about 5%, passing the limit was not always enough
GALR2 ag confirm = GALR2 (human) agonism confirmed; activation, % at 5.6 µM; GALR2-expressing cells, agonist activation; shares compounds with GALR2 ag; AID 864; actives 10% (n = 460); in the data active = activation above about 8.4%
BLA act counter = activates beta-lactamase reporter in GALR2 agonist counterscreen; actives 10% (n = 460); AID 865; shares compounds with GALR2 ag; activation, % at 5.6 µM; CHO NFAT-bla reporter, beta-lactamase FRET activation;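 active = activation above the screen-wide mean activation plus 3 SD, cut at about 8% in these data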
Each line names hits and unclear results; the compound was inactive in the other large screens (follow-up assays come after a bar, where shown).

CC(C)Oc1cccc(-c2cc(C(=O)NC(=S)N(C)c3ccccc3C(=O)O)c3ccccc3n2)c1	none (no result: S1P2 agonist, S1P2 blocker)
Cc1nc([N+](=O)[O-])c(N2CCN(C)CC2)n1Cc1ccccc1	none
COc1ccc(C(=O)CSc2nnc(C3CC3)n2N)cc1	GALR2 ag 21 | GALR2 ag confirm inactive | BLA act counter inactive
CC(=O)Nc1c(S(=O)(=O)c2ccccc2)c2nc3ccccc3nc2n1Cc1ccccc1	none | GALR2 ag confirm inactive | BLA act counter inactive
Cc1ccc(C(=O)c2cc([N+](=O)[O-])ccc2N2CCOCC2)cc1	none (no result: S1P2 agonist, S1P2 blocker)
O=C(O)c1ccc(N/N=C/c2ccc(OC(=O)c3ccccc3Cl)cc2)cc1	none (no result: S1P2 agonist, S1P2 blocker)
Cc1ccc(-c2c3c(=O)n(C)c(=O)n(C)c3cn2Cc2ccccc2)cc1	GALR2 ag 71 | GALR2 ag confirm inactive | BLA act counter inactive
CCN(CC)S(=O)(=O)c1cccc(NC(=O)c2ccc(-n3nc(C)cc3C)cc2)c1	none (no result: S1P2 agonist, S1P2 blocker)
Cc1nc(SCc2cccc(F)c2)[nH]c(=O)c1C#N	GALR2 ag 154 | GALR2 ag confirm inactive | BLA act counter inactive
O=C(Oc1ccc(F)cc1C(=O)/C=C/c1cccs1)c1cccc([N+](=O)[O-])c1	GALR2 ag 39 | GALR2 ag confirm inactive | BLA act counter inactive
CCCS(=O)(=O)c1snnc1C	GALR2 ag 14 | GALR2 ag confirm inactive | BLA act counter inactive
CCC(CC)C(=O)NCCc1ccc(S(N)(=O)=O)cc1	none | GALR2 ag confirm inactive | BLA act counter inactive
Cc1cc2c(c(=O)n1Cc1ccc3c(c1)OCO3)C(c1cccnc1)C(C#N)=C(N)O2 (centres undefined)	GALR2 ag 23 | GALR2 ag confirm inactive | BLA act counter inactive
CCOC(=O)c1cc(C(=O)OCC)c2ccccn2c1=O	GALR2 ag 15 | GALR2 ag confirm inactive | BLA act counter inactive
O=C(/C=C/c1ccccc1F)c1cccc([N+](=O)[O-])c1	none (no result: S1P2 agonist, S1P2 blocker)
COc1ccc(/C(C)=N/NC(=O)c2ccc(N(C)C)cc2)cc1	none
COc1ccc(OC)c(S(=O)(=O)NC(C)(C)C)c1	none
Cc1cccn2c(=O)c3cc(C#N)c(=N)n(CC4CCCO4)c3nc12 (centres undefined)	none
CCN(CC)c1ccc2cc(S(=O)(=O)c3ccc(Cl)cc3)c(=O)oc2c1	GALR2 ag 43 (no result: S1P2 agonist, S1P2 blocker) | GALR2 ag confirm 16 | BLA act counter 29
CCCCCCc1cc2cc(S(=O)(=O)c3ccc(C)cc3)c(=O)oc2cc1O	GALR2 ag 45 (no result: S1P2 agonist, S1P2 blocker) | GALR2 ag confirm 15 | BLA act counter 42
CCCCCCc1cc2cc(S(=O)(=O)c3ccc(Cl)cc3)c(=O)oc2cc1O	GALR2 ag 20 (no result: S1P2 agonist, S1P2 blocker) | GALR2 ag confirm 15 | BLA act counter 46
CCOC(=O)COn1c(=O)c(C)[n+]([O-])c2ccccc21	GALR2 ag 31 | GALR2 ag confirm inactive | BLA act counter inactive
COC(=O)c1cc(C(C)=O)n2ccccc12	none
O=[N+]([O-])c1ccc(N=Cc2ccc(Br)c([N+](=O)[O-])c2)cc1	none (no result: S1P2 agonist, S1P2 blocker)
O=C1N/C(=C/c2ccc(N3CCCC3)cc2)C(=O)N1c1ccccc1	none (no result: S1P2 agonist, S1P2 blocker)
Cc1cc(C)nc(SCc2cc(=O)c(OC(=O)c3ccc(S(=O)(=O)N4CCCC4)cc3)co2)n1	none (no result: S1P2 agonist, S1P2 blocker)
O=C(Nc1ccc(Cl)cc1)c1cccs1	none
O=C(Nc1ccc(O)cc1)/C(=C\c1cccs1)NC(=O)c1ccccc1	GALR2 ag 8.8 (no result: S1P2 agonist, S1P2 blocker) | GALR2 ag confirm inactive | BLA act counter inactive
N=c1c(S(=O)(=O)c2ccccc2)cc2c(=O)n3ccccc3nc2n1CC1CCCO1 (centres undefined)	none | GALR2 ag confirm inactive | BLA act counter inactive
CCOC(=O)Cn1nc(-c2ccccc2)c2cnc3ccc(CC)cc3c21	none (no result: S1P2 agonist, S1P2 blocker)
COc1cccc(NC(=O)CCSc2ccc(C)cc2)c1	none (no result: S1P2 agonist, S1P2 blocker)
COc1ccc(NC(=O)C(CC(C)C)NC(=O)c2ccccc2C)cn1 (centres undefined)	none
Cc1nc2ccc(NC(=O)c3ccc(Cl)c(S(=O)(=O)N(C)c4ccccc4)c3)cc2s1	none (no result: S1P2 agonist, S1P2 blocker)
Cc1nn(Cc2c(Cl)cccc2Cl)c(C)c1NC(=O)c1sc2ccccc2c1Cl	GALR2 ag 12 | GALR2 ag confirm inactive | BLA act counter inactive
Cc1nc(-n2[nH]c3c(c2=O)CCCC3)[nH]c(=O)c1Cc1ccccc1	none | GALR2 ag confirm inactive | BLA act counter 29
Cc1cc(/C=N/n2cnnc2)c(C)n1-c1ccc(Cl)cc1	none (no result: S1P2 agonist, S1P2 blocker)
CC(C)N1C(=O)/C(=C\c2nc3ccccc3c(=O)n2-c2ccccc2)c2ccccc21	GALR2 ag 41 (no result: S1P2 agonist, S1P2 blocker) | GALR2 ag confirm inactive | BLA act counter inactive
CC(=O)OCC1OC(Nc2cccc(C)c2)C(OC(C)=O)C(OC(C)=O)C1OC(C)=O (centres undefined)	none (no result: S1P2 agonist, S1P2 blocker)
